PubChem BioAssay (Tox21)
Results filed as inconclusive are left out. Unmarked numbers belong to inactive results. Calls of active or inactive are those of the source. Unless noted, the call rests on the fitted dose curve; in most records, active means well fitted cell-killing curve with a large enough effect in the repeat runs (not every such curve was filed as active); inconclusive means weak or mixed curves, or effect the other way; inactive means no such curve, though single readings can be large or run the other way.

Biological target: Bile acid receptor (Homo sapiens) (UniProt Q96RI1)
Sequence (Q96RI1 whole entry, looked up): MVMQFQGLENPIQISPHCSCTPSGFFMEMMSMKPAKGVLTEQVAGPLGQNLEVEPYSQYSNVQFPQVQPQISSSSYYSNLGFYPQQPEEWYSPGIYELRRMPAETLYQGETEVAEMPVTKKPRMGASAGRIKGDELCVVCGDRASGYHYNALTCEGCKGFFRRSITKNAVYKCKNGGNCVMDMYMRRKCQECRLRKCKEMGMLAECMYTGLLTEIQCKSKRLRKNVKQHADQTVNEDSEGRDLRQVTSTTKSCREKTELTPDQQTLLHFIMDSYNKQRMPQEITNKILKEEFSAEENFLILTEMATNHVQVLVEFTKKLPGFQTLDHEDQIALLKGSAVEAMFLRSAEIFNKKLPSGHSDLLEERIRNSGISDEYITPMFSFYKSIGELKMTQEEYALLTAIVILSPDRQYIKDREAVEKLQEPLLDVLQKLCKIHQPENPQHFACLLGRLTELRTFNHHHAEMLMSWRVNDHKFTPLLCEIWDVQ
Assay: qHTS assay to identify small molecule agonists of the farnesoid-X-receptor (FXR) signaling pathway (AID 743220; active means well fitted activation curve with a large enough effect in the signal ratio in the repeat runs, not every such curve was filed as active; the % refers to the signal ratio)
Details: HEK293T FXR-UAS-bla, beta-lactamase FRET ratio, 16 h; series mostly up to 62.6 µM; activation: at the top concentration
In short: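 FXR-UAS-bla HEK 293T cells carrying a UAS-driven beta-lactamase reporter were plated for 5 h at 37C/5% CO2, then exposed to DMSO-dissolved Tox21 10K compounds for 16 h at 37C. A LiveBLAzer B/G FRET substrate was loaded for 2 h at room temperature before fluorescence reading.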
On the % scale 0 is the no-effect control and ±100 the full control effect.

With `CCCCC/C=C\C=C\C(=O)OCC` the “activation” value was -1.47% [at 81.1 µM].

Compared with `CC(O)(c1ccc(Cl)cc1)c1ccc(Cl)cc1`, `O=C(Nc1ccccc1)c1cc(Cl)ccc1O` is lower in “activation” value: 1.65% for the first, -0.869% for the second.

Compared with `CN(C/C=C/c1ccccc1)Cc1cccc2ccccc12`, `COc1cccc(-c2ccc(/C=C\CN3CCCCCC3)cc2Cl)c1` is lower in “activation” value: 2.28% for the first, -4.26% for the second.

Going from `COc1cc([C@@H]2c3cc4c(cc3[C@@H](O[C@@H]3O[C@@H]5CO[C@@H](C)O[C@H]5[C@H](O)[C@H]3O)[C@H]3COC(=O)[C@H]23)OCO4)cc(OC)c1O` to `C[C@H]1O[C@@H](O[C@H]2CC[C@@]3(C)[C@H](CC[C@@H]4[C@@H]3C[C@@H](O)[C@]3(C)[C@@H](C5=CC(=O)OC5)CC[C@]43O)C2)C[C@H](O)[C@@H]1O[C@H]1C[C@H](O)[C@H](O[C@H]2C[C@H](O)[C@H](O[C@@H]3O[C@H](CO)[C@@H](O)[C@H](O)[C@H]3O)[C@@H](C)O2)[C@@H](C)O1`, the “activation” value falls from 2.09% to -1.72%.

Compared with `S=C1NC=NC2N=CNC12` (stereo not drawn), `O=[N+]([O-])c1ccc(O)c2ncccc12` is higher in “activation” value: -4.47% for the first, 2.6% for the second.

Test system: not listed separately
Assay: qHTS assay to identify small molecule antagonists of the farnesoid-X-receptor (FXR) signaling pathway - cell viability counter screen (AID 743221); further: nearly all actives have a fitted effect of over 50% in size; further: potency means the concentration at half of the fitted maximal effect
Details: FXR-bla HEK293T viability, CellTiter-Glo luminescence, 16 h; series mostly up to 62.6 µM; activity change, negative = cytotoxicity: at the top concentration
In short: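 Here viability was scored by luminescence after CellTiter-Glo addition to wells already read for beta-lactamase. Prior treatment: compound plus CDCA (50 uM final), 16 h, 37 C, HEK 293T FXR-bla cells.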

With `CN(C[C@@H](CC[N+]12CCC(C3CCCCC3)(CC1)CC2)c1ccc(Cl)c(Cl)c1)C(=O)c1cc(C(F)(F)F)cc(C(F)(F)F)c1` the Potency was 27.5 µM (active).
In the case of `Cc1cc(F)ccc1-c1cc(N2CC[C@@H](O)[C@H]2CO)ncc1N(C)C(=O)C(C)(C)c1cc(C(F)(F)F)cc(C(F)(F)F)c1`, the Potency is reported as 15.3 µM (active).
For `COc1cc(/C=C/C(=O)CC(=O)/C=C/c2ccc(O)c(OC)c2)ccc1O`, the Potency was 43.9 µM (active).
In the case of `CCCCCN=C(N)N/N=C/c1c[nH]c2ccc(OC)cc12`, the Potency is reported as 29.8 µM (active).
In the case of `CN(C)CCOc1ccc(/C(=C(/CCCl)c2ccccc2)c2ccccc2)cc1`, the Potency is reported as 40.9 µM (active).

First: O=C1OC(O)C(C(Cl)Cl)=C1Cl (stereo not drawn)
Second: CCSCC
The “activity change, negative = cytotoxicity” value of the first is lower: -1.29% [at 81.1 µM] for the first, 3.66% [at 81.1 µM] for the second.

Going from `Cc1ccc2nc(-c3ccc(N)cc3)sc2c1S(=O)(=O)O` to `CC(C)c1ccc2sc3ccccc3c(=O)c2c1`, the “activity change, negative = cytotoxicity” value rises from -11.3% to -8.2%.

Going from `Cc1ccc(Cl)c(N)c1Cl` to `CC(O)(c1ccc(Cl)cc1)c1ccc(Cl)cc1`, the “activity change, negative = cytotoxicity” value falls from 9% to -8.03%.

Compared with `CN1CC[C@H](c2c(O)cc(O)c3c(=O)cc(-c4ccccc4Cl)oc23)[C@H](O)C1`, `O=C(CCN1CCC(c2ccccc2)C1)c1ccc2c(c1)OCCO2` (stereo not drawn) is lower in “activity change, negative = cytotoxicity” value: 17.5% for the first, -5.23% for the second.

Going from `C=CCc1cc(S(=O)(=O)c2ccc(O)c(CC=C)c2)ccc1O` to `O=[N+]([O-])c1ccc(O)c2ncccc12`, the “activity change, negative = cytotoxicity” value rises from -1.05% to 2.63%.

First: CN(C/C=C/c1ccccc1)Cc1cccc2ccccc12
Second: O=C(CCCCCCCCc1cccnc1)N1CCC(C=C(c2ccccc2)c2ccccc2)CC1
The “activity change, negative = cytotoxicity” value of the first is lower: -23.5% for the first, 3.54% for the second.

First: COc1cc([C@@H]2c3cc4c(cc3[C@@H](O[C@@H]3O[C@@H]5CO[C@@H](C)O[C@H]5[C@H](O)[C@H]3O)[C@H]3COC(=O)[C@H]23)OCO4)cc(OC)c1O
Second: O=C1OC(=O)c2cc(-c3ccc4c(c3)C(=O)OC4=O)ccc21
The “activity change, negative = cytotoxicity” value of the first is higher: 6.97% for the first, -13% for the second.

Biological target: Vitamin D3 receptor (Homo sapiens) (UniProt P11473)
Sequence (P11473 whole entry, looked up): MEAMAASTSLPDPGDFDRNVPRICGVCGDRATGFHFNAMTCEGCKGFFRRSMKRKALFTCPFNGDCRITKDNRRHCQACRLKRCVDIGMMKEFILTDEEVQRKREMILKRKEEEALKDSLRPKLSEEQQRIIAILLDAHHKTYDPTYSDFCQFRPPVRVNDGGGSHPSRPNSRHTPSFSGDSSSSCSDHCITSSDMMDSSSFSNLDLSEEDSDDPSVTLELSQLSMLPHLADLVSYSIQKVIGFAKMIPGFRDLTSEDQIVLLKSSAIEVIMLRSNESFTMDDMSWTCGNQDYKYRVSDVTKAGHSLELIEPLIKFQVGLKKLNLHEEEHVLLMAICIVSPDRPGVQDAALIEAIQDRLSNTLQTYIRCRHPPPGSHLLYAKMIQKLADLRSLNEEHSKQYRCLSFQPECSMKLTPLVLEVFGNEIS
Assay: qHTS assay to identify small molecule agonists of the vitamin D receptor (VDR) signaling pathway (AID 743222; calls by dose curve)
Details: HEK293T VDR-UAS-bla, beta-lactamase FRET ratio, 16 h; series mostly up to 63.5 µM; activation: at the top concentration
In short: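 Tox21 cell reporter format: VDR-bla line, 16 h compound exposure in 5% CO2 at 37C, then fluorescence intensity after 2 h with LiveBLAzer B/G FRET substrate.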

Going from `CCCCC/C=C\C=C\C(=O)OCC` to `O=C1OC(O)C(C(Cl)Cl)=C1Cl` (stereo not drawn), the “activation” value rises from -10.6% [at 81.1 µM] to 2.1% [at 81.1 µM].

Compared with `CC(O)(c1ccc(Cl)cc1)c1ccc(Cl)cc1`, `O=C(Nc1ccccc1)c1cc(Cl)ccc1O` is lower in “activation” value: 2.12% for the first, -5.24% for the second.

Compared with `S=C1NC=NC2N=CNC12` (stereo not drawn), `COc1cccc(-c2ccc(/C=C\CN3CCCCCC3)cc2Cl)c1` is lower in “activation” value: -16.1% for the first, -16.5% for the second.

Going from `O=C1OC(=O)c2cc(-c3ccc4c(c3)C(=O)OC4=O)ccc21` to `O=C(CCN1CCC(c2ccccc2)C1)c1ccc2c(c1)OCCO2` (stereo not drawn), the “activation” value falls from -13.5% to -14.9%.

Biological target: Vitamin D3 receptor (Homo sapiens) (UniProt P11473)
Assay: qHTS assay to identify small molecule antagonists of the vitamin D receptor (VDR) signaling pathway (AID 743223; active means well fitted inhibition curve with a large enough effect in the signal ratio in the repeat runs, not every such curve was filed as active; the % refers to the signal ratio; further: potency means the concentration at half of the fitted maximal effect)
Details: VDR-UAS-bla HEK293T, beta-lactamase FRET ratio, 16 h; series mostly up to 61 µM; activity change, negative = inhibition: at the top concentration
In short: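 Inhibition of agonist-driven VDR signalling is scored in VDR-bla cells: 3 nM final 1alpha,25-dihydroxyvitamin D3 plus compound, 16 h at 37C, then beta-lactamase detection by FRET substrate fluorescence after 2 h.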

Compared with `C=CCc1cc(S(=O)(=O)c2ccc(O)c(CC=C)c2)ccc1O`, `O=C1OC(=O)c2cc(-c3ccc4c(c3)C(=O)OC4=O)ccc21` is lower in “activity change, negative = inhibition” value: 11.4% for the first, 2.55% for the second.

Going from `S=C1NC=NC2N=CNC12` (stereo not drawn) to `O=C(CCCCCCCCc1cccnc1)N1CCC(C=C(c2ccccc2)c2ccccc2)CC1`, the “activity change, negative = inhibition” value falls from -2.23% to -2.46%.

For `Cc1cc(F)ccc1-c1cc(N2CC[C@@H](O)[C@H]2CO)ncc1N(C)C(=O)C(C)(C)c1cc(C(F)(F)F)cc(C(F)(F)F)c1`, the Potency was 21.5 µM (active).
With `CCCCCN=C(N)N/N=C/c1c[nH]c2ccc(OC)cc12` the Potency was 13.4 µM (active).
In the case of `O=[N+]([O-])c1ccc(O)c2ncccc12`, the Potency is reported as 9.52 µM (active).
